Sampled rows, rich in hits. Any-hit rate of the full collection: about 17%.
TDP1 cell CPT: DT40-hTDP1 cell growth loss with CPT. chicken DT40 Tdp1-/-;hTDP1 cells + 20 nM CPT, ATP luminescence, 48 h. Potency, µM (highest dose often 46.2 µM), for the others: top-dose activity change, negative = growth inhibition, actives largely listed as inhibitors. actives 12% (n = 420,000); note: % is set by controls: 0 for no effect and ±100 for the full control effect; nearly all actives have a fitted effect of over 55% in size
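Cell growth measured by CellTiter-Glo luminescence after a minimum 48 h, 37 C compound exposure with 20 nM CPT in Tdp1-knockout DT40 cells stably expressing hTDP1, seeded 400/well; qHTS titration format.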
HT1080-NT tox: kills 2HG-producing HT-1080-NT fibrosarcoma cells; HT-1080-NT fibrosarcoma viability, CellTiter-Glo ATP luminescence, 48 h; actives 1.6% (n = 360,000); Potency, µM (titrated, usually from 46.1 µM), for inactives: top-dose activity, negative = less viability, most hits filed as cytotoxic; AID 686970;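 note: NT is the 2HG producing partner of a matched IDH1 knockdown line; 0% = DMSO-treated cells and -100% = media-only wells without cells; nearly all actives have a fitted effect of over 55% in size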
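A 48-hour cytotoxicity screen used HT-1080-NT cells plated 2 hours before compound delivery. ATP-based CellTiter-Glo luminescence measured viability, normalized to DMSO and no-cell controls.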
DT40 TDP1 no CPT: qHTS for Inhibitors of human tyrosyl-DNA phosphodiesterase 1 (TDP1): qHTS in cells in absence of CPT. DT40 Tdp1-/- hTDP1 cells, no CPT, ATP luminescence, 48 h. actives 15% (n = 420,000). AID 686978, 2013. Potency, µM (highest dose often 46.2 µM), for the others: top-dose activity change, negative = growth inhibition, actives largely listed as inhibitors; note: % is set by controls: 0 for no effect and ±100 for the full control effect; nearly all actives have a fitted effect of over 55% in size
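Readout: luminescence from CellTiter-Glo after 30 min in the dark at RT. Cells: DT40 Tdp1-/- with stable hTDP1, 400/well. Exposure: compounds alone, ≥48 hr, 37 °C.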
TGFb SMAD3 inh: inhibitors of TGF-b signaling. HepG2 CAGA-GFP TGF-b/SMAD3 reporter, GFP fluorescence, 18 h; TGF-beta stimulated, 500 pg/mL final. Potency, µM (doses to about 46.1 µM), for inactives: top-dose activity, negative = inhibition, actives largely listed as inhibitors. actives 1.2% (n = 410,000); note: % is set by controls: 0 for no effect and ±100 for the full control effect; nearly all actives have a fitted effect of over 65% in size
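Using HEPG2 CAGA-GFP reporter cells at 1000 cells/well, we pinned test compounds, stimulated with recombinant TGF-beta (500 pg/mL final) and measured total well GFP after 18 h.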
HT1080 IDH1KD tx: kills HT-1080 cells with IDH1 knockdown | HT-1080 IDH1 knockdown viability, ATP luminescence, 48 h | Potency, µM (doses to about 46.1 µM), without a hit: top-dose activity, negative = toxicity, usual class: cytotoxic | actives 2% (n = 360,000);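 note: 0% = DMSO wells and -100% = cell-free medium wells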
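Luminescent ATP read-out (CellTiter-Glo, 10 min at room temperature) after 48 h compound exposure at 37 °C gave viability of IDH1-knockdown HT-1080 cells. Activity was normalised to DMSO and cell-free wells, then fitted as concentration-response curves.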
HepG2 viability: counter-screen for TGF-b inhibitors: cytotoxicity in HepG2 cells; HepG2 CAGA-GFP viability, ATP luminescence, 18 h; Potency, µM (highest dose often 46.1 µM), for inactives: top-dose activity change, negative = cytotoxicity, most hits filed as cytotoxic; actives 0.76% (n = 410,000); AID 588856
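CellTiter-Glo luminescence gave cytotoxicity after 18 hours at 37 degrees C. The cells were HepG2 CAGA-GFP in 1% FBS DMEM, stimulated with 500 pg/mL TGF-beta after compound addition. %Activity was normalised to no-cell wells (complete cell-killing) and DMSO (no toxicity), and curves were fitted and classified.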
* hit, by the source's call; ? = inconclusive; nt = no result shown; ! = a repeat was not active; [ ] = dose if it differs, or a comment. Calls come from the whole dose curve; as a rule, active = well fitted curve in the direction sought with a large enough effect; inconclusive = small, poorly fitted or top-dose-only effect, or another doubt; inactive = no such curve, though single readings can be large; an effect the other way counts as inactive or inconclusive. Potency is the fitted concentration of half-maximal effect.

SMILES | TDP1 cell CPT | HT1080-NT tox | DT40 TDP1 no CPT | TGFb SMAD3 inh | HT1080 IDH1KD tx | HepG2 viability
COc1ccccc1NC(=O)c1sc2nc3c(cc2c1N)CCCCCC3 | ? | nt | 13µM* | 50.0% | nt | 23.2%
OCCNc1nc(SCc2ccccc2)nc2sc3c(c12)CCC3 | ? | -14.3% | 14.6µM* | -1.9% | -28.4% | -9.8%
CCN(CC)c1nc(NC2CCN(C)CC2)c2cc(OC)c(OC)cc2n1 | 5.62µM* | ? | 10µM* | nt | ? | nt
CCCc1nc2ccccc2c(=O)n1/N=C/c1c(C)[nH]n(-c2ccc(C)cc2)c1=O | 20.6µM* | 16.4µM* | 11.6µM* | ? | 18.4µM* | -89.3%
CCOC(=O)N1CCC(NC(=O)c2cc(-c3ccc(OC)cc3)nc3ccccc23)CC1 | ? | 14.5% | ? | 8.9% | 11.8% | 15.6%
COCCNc1nc2sc3c(c2c(=O)n1Cc1ccco1)CCCCC3 | 13µM* | -25.0% | 16.4µM* | -6.3% | ? | -23.9%
CCCCCCSc1nc(O)c(C2OC(=O)c3c2ccc(OC)c3OC)c(=O)n1-c1ccccc1 (stereo not drawn) | -18.9% | -25.7% | -0.6% | -14.1% | -24.1% | 0.7%
O=C(CNC(=O)c1ccc(Cl)cc1Cl)OCc1cn2cc(Br)ccc2n1 | 1.5% | -1.2% | -3.9% | 6.1% | 2.4% | 6.2%
Cn1cc(SCC(=O)NCc2ccc(F)cc2)c2ccccc21 | 10.0% | -6.4% | 1.2% | ? | 0.6% | 4.4%
COc1ccc(CCN2C(=O)c3[nH]nc(-c4ccccc4O)c3C2c2cccc(OC)c2)cc1 (stereo not drawn) | ? | nt | 18.4µM* | ? | nt | -70.4%
CCn1c(=O)n(CC)c2cc(N3CCCC3)c(NC(=O)c3cccc(C)c3)cc21 | 20.6µM* | -6.7% | 16.4µM* | 5.8% | -14.9% | -10.2%
COC(=O)Cc1c(C)c2ccc(OCC(=O)N(C)C3CCS(=O)(=O)C3)cc2oc1=O (stereo not drawn) | -12.2% | -1.9% | 8.1% | -0.9% | 10.6% | -24.3%
Cc1cccc(CNc2ncncc2-c2ccccc2C(F)(F)F)c1 | -16.7% | nt | -23.4% | nt | nt | nt
O=C(COc1cc2oc(=O)c3c(c2cc1Cl)CCCC3)N1C[C@H]2C[C@@H](C1)c1cccc(=O)n1C2 | -5.6% | -3.2% | -7.8% | 8.5% | 0.5% | -3.0%
O=C(CCc1nc(-c2ccc(F)cc2)no1)Nc1cccc(C(=O)NC2CC2)c1 | ? | -0.5% | 16.4µM* | -9.4% | 1.5% | -22.5%
COc1cccc(C2CC(=O)Nc3c2c(=O)nc2c(C)cccn32)c1 (stereo not drawn) | nt | nt | nt | -0.1% | nt | 13.9%
CC[C@H](C)[C@H]1O[C@]2(CC[C@@H]1C)C[C@@H]1C[C@@H](CC=C(C)[C@@H](O[C@H]3C[C@H](OC)[C@@H](O[C@H]4C[C@H](OC)[C@@H](O)[C@H](C)O4)[C@H](C)O3)[C@@H](C)C=CC=C3CO[C@@H]4[C@H](O)C(C)=C[C@@H](C(=O)O1)[C@]34O)O2 | 3.66µM* | 2.91µM* | 3.66µM* | 3.16µM* | 4.11µM* | 3.55µM*
Cc1cccc(N2CCN(C(=O)C3CCC(CNS(=O)(=O)c4ccc(Br)s4)CC3)CC2)c1C (stereo not drawn) | ? | nt | ? | 1.3% | nt | 0.0%
Cc1ccc(-n2c(-c3ccc(Br)cc3)n[nH]c2=S)c(C)c1 | -22.8% | 3.4% | ? | -21.4% | 2.5% | -55.9%
CC(=O)c1cc(O)c2ccccc2c1O | 14.6µM* | -16.5% | 4.61µM* | ? | -18.2% | -97.4%
COc1cccc(/C=N/NC(=O)CN2CC(c3ccccc3)CC2=O)c1OC (stereo not drawn) | -2.7% | 4.7% | 13.7% | 2.4% | 11.1% | 9.7%
COCCn1c(-c2ccc(Cl)cc2)cnc1SCC(=O)NCCc1ccc(OC)c(OC)c1 | 20.6µM* | -0.4% | ? | -26.2% | -16.0% | -15.1%
COc1cc(CCNC(=O)CCCn2c(=O)c3cccn3c3cccnc32)cc(OC)c1OC | ? | 9.9% | -26.0% | -13.0% | 17.7% | -19.8%
CCOc1ccc(NC(=O)c2ccc(OCC3CCCO3)cc2)cc1S(=O)(=O)N(CC)CC (stereo not drawn) | -24.3% | -2.3% | ? | -7.6% | ? | -17.2%
CN(CC(=O)NC(=O)NC1CCCCC1)CC(=O)Nc1ccc(OC(F)(F)F)cc1 | ? | -1.0% | ? | ? | -9.8% | -43.0%
SMILES | TDP1 cell CPT | HT1080-NT tox | DT40 TDP1 no CPT | TGFb SMAD3 inh | HT1080 IDH1KD tx | HepG2 viability
CCCOc1ccccc1-c1nc(SCC(=O)c2ccccc2)n[nH]1 | 16.4µM* | nt | 18.4µM* | -12.4% | nt | -13.8%
Cc1cc(C)nc(NC(=O)CCCC(=O)O)c1 | 3.2% | 8.7% | 4.8% | 2.7% | 11.1% | 16.7%
C/C(=N\NS(=O)(=O)c1ccccc1)c1ccccc1 | -0.2% | 4.7% | 0.1% | 1.8% | 3.2% | 4.4%
CC(c1nc2ccccc2[nH]1)N(C(=O)C1=NNC(=O)CC1)c1ccccc1 (stereo not drawn) | -2.3% | 5.5% | -28.4% | -8.1% | 4.4% | 3.9%
O=C(OC1CC2CC1[C@H]1CCCCN1C2=O)N1CCC(c2ccccc2)CC1 (stereo partly drawn) | ? | -2.0% | 16.4µM* | nt | -5.8% | nt
O=C(CCCCCCC(=O)c1ccccc1)c1ccccc1 | -14.2% | -3.7% | -19.7% | -1.3% | 3.1% | -21.0%
COc1cc(CNC(C)(C)CO)cc(Br)c1OCc1ccccc1 | ? | ? | ? | 14.0% | ? | 4.8%
Cc1ccc(OCCNC(=O)C(C)SCC(=O)Nc2ccc(F)cc2)cc1 (stereo not drawn) | -16.9% | -1.2% | 0.3% | -28.8% | -0.7% | -15.9%
Cc1cccc(C(=O)n2nc(-c3ccco3)nc2NCc2ccccc2)c1 | ? | nt | ? | 2.1% | nt | -16.4%
CCOc1ccc(NC(=O)C(=O)NCCc2csc(-c3ccc(C)cc3)n2)cc1 | -23.7% | nt | -18.2% | -3.7% | nt | 1.1%
C/C(=N\NC(=O)c1csc2ccccc12)c1ccc(O)cc1 | ? | -0.7% | 9.2µM* | ? | 0.9% | -20.8%
COc1ccc(-c2csc(NC(=O)c3c(C)noc3C)n2)cc1OC | 20.6µM* | 9.2% | 14.6µM* | -11.1% | 2.5% | -6.8%
CC(C)Oc1ccc(CNC(=O)CN2C(=O)c3cccnc3Oc3ccc(Cl)cc32)cc1 | 16.4µM* | nt | 18.4µM* | -23.6% | nt | -8.2%
CC(=O)c1ccc(NC(=O)c2nn(C)c3c2COc2ccccc2-3)cc1 | 14.6µM* | nt | ? | 0.3% | nt | 3.1%
Cc1onc(-c2ccccc2Cl)c1C(=O)Oc1ccc(Br)cc1 | -22.2% | nt | -19.2% | ? | nt | -42.2%
O=C(COc1ccccc1Cl)Nc1nc(-c2ccncc2)cs1 | 14.6µM* | 2.1% | 16.4µM* | -14.7% | -4.7% | -4.8%
